Assay results: PubChem BioAssay (NCI)
This is part of a sample that, as a whole, favours compounds with a hit. Of some 83,000 tested, about 20% had one in any assay.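 48-hour exposure, single concentration, 96-well plates; percent growth endpoint where 0 means no net growth. Active: below 10.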 Unmarked numbers belong to inactive results. Activity calls are given as the source filed them.

System: NCI-H23 lung
Assay: NCI-60 one-dose screen, 48 h (100 = growth as untreated, 0 = no growth, -100 = all killed)
Settings: 10 µM unless noted
Description: Growth inhibition of the NCI-H23 human Non-Small Cell Lung tumor cell line is measured as a screen for anti-cancer activity. Cells are grown in 96 well plates and exposed to the test compound for 48 hours. Compounds are tested at a single concentration, which is 10^-5 M for most compounds. The reported endpoint is percent growth (GI% or GIPRCNT), where numbers from 0 - 100% represent growth inhibition, and numbers from -100% - 0 represent cell death. For example, a value of 40 represents 60% growth inhibition. A value of 0 means no net growth occurred over the course of the experiment. A value of -40 indicates 40% of cells at the beginning of the experiment died by the end of the experiment. A value of -100 means all cells are dead at the end of the experiment.
NCI-60 Human Tumor Cell Lines Screen was performed using the standard one-dose NCI protocol, which is described in more detail at https://dtp.cancer.gov/discovery_development/nci-60/default.htm.
Compounds with GIPRCNT values below 10 were considered active. Activity score was based on GIPRCNT using the following formula: […]
Score is 0 for GIPRCNT values of 100 or above, 50 for GIPRCNT values of 0, and 100 for GIPRCNT values of -100.

Row | Compound | growth
1 | COc1ccc(/C=c2\nc3n(-c4ccccc4)c4nc5c6c(sc5c(=N)n4n-3c2=O)CCCC6)cc1 | 80.8%
2 | COc1cc(C2CC(c3cc(OC)c(OCCCOc4ccc(-n5c(/C=C/c6ccccc6)nc6ccccc6c5=O)cc4)c(OC)c3)=NO2)cc(OC)c1OC (stereo not given) | 112%
3 | CCOC(=O)c1c(-c2ccc(Cl)cc2)c(C#N)c(=O)n(-c2ccccc2CC)c1N | 76.9%
4 | CN(c1ccccc1)c1ccc2c(c1)OCCC21CC1Nc1cnccc1C(=O)O (stereo not given) | 95.4%
5 | O=C(Nc1cccc(Cl)c1)c1cc(N=Nc2ccc([N+](=O)[O-])cc2Cl)ccc1O | 63%
6 | COc1cc(C(=O)/C=C/c2c(C(F)(F)F)nc3sccn23)cc(OC)c1OC | 1.76% (active)
7 | O=C1/C(=C\c2c[nH]c3ccccc23)c2ccccc2N1c1c(Cl)cccc1Cl | -80.1% (active)
8 | COc1cccc(-c2nc3sccn3c2-c2ccnc(NCCNS(=O)(=O)c3cccc(F)c3)c2)c1 | 33.7%
9 | COc1ccc(Nc2nnc(SCc3ccccc3F)s2)cc1 | 95.7%
10 | N#C/C(=C\c1ccc(Br)cc1)n1nnc2cc(F)c(F)cc21 | 28.5%
11 | Cc1ccc(Nc2ccc(Nc3ccc(C)cc3)c3c2C(=O)c2cccc(O)c2C3=O)cc1 | 84.5%
12 | COc1ccc2c(c1)O/C(=C/c1ccc(OCC(=O)c3ccccc3)cc1)C2=O | 98.1%
13 | Cc1cccc(NC(=O)CSc2nc3ccccc3[nH]2)c1 | 94.6%
14 | COC(=O)[C@]12CC[C@@H](C)[C@H](C)[C@@H]1C1=CC[C@@H]3[C@@]4(C)C(C=O)=C[C@@](C)(COC(=O)c5ccco5)C4=CC[C@@]3(C)[C@]1(C)CC2 | 8.23% (active)
15 | Cc1ccc2nc(NC(=O)CSc3nc(-c4ccccc4)c(C#N)c(=O)n3Cc3ccccc3)sc2c1 | 85.9%
16 | COc1ccc(NC(=O)c2nc(-c3cc(OC)c(OC)c(OC)c3)n(-c3cccc4ccccc34)n2)cc1OC | 45.4%
17 | O=C(/C=C/c1ccc(Cl)nc1)c1ccc(Cl)cc1Cl | 105%
18 | S=C(c1ccc2c(c1)OCO2)N1CCN(c2ccccc2Cl)CC1 | 101%
19 | CC1CC2Oc3ccc(Cl)cc3C(=O)N2O1 (stereo not given) | 99.5%
20 | Oc1c(CN2CCCC2)cc(COCc2ccc(Br)cc2)c2cccnc12 | 20.7%

Row | Compound | growth
21 | CCc1ccccc1-n1c(-c2ccc(Cl)cc2)cc(-c2ccc(Cl)cc2)c(C#N)c1=O | 94.2%
22 | NC[C@H](O)c1ccc(O)c(O)c1 | 98.8%
23 | COc1ccc(-c2nc(SC(C)C)nc(NNC(N)=S)c2C#N)cc1 | 69.7%
24 | COCCN(C(=O)c1ccc(F)cc1F)c1c(N)n(Cc2ccccc2)c(=O)[nH]c1=O | 95.4%
25 | COc1ccc(C2=NN(C(=O)c3cc(OC)c(OC)c(OC)c3)C(c3ccc(Cl)cc3)C2)cc1OC (stereo not given) | -7.6% (active)
26 | CCCCn1c(=O)c2c(nc3n2CCCN3CCc2ccc(OCC(=O)NCCN(CC)CC)cc2)n(CCCC)c1=O | 68.7%
27 | CCOC(=O)c1c2c(n3ccc(NC(=O)OC(C)(C)C)cc13)C(=O)c1ncccc1C2=O | -77.5% (active)
28 | N=C1CCC(=N)c2c1c(O)c1ccccc1c2O | 82.3%
29 | O=C1Nc2ccccc2/C1=C/c1cn(C(=O)c2ccc(Cl)cc2)c2ccccc12 | 90.8%
30 | CCOC(=O)c1csc(NC(=O)COc2cccc(/C=C3\Oc4cc(OC)ccc4C3=O)c2)n1 | 90.7%
31 | Cn1cc2c(c1)-c1nc(Nc3ccccc3)ncc1CC2 | 38.3%
32 | CC(C)=C[C@@H]1c2c(c3ccccc3n(C)c2=O)O[C@H]2c3c(c4ccccc4n(C)c3=O)OC(C)(C)[C@@H]12 | 99.6%
33 | CCOP(=O)(OCC)C1CP(=O)(c2ccccc2)CC(C)=C1Cl (stereo not given) | 91.7%
34 | COC(=O)[C@]12CC[C@@H](C)[C@H](C)[C@@H]1C1=CC[C@@H]3[C@@]4(C)C(C=O)=C[C@@](C)(COC(=O)/C=C/c5ccccc5)[C@@H]4[C@H](O)C[C@@]3(C)[C@]1(C)CC2 | 10.4%
35 | CC1SC(c2ccc(OCc3ccccc3)cc2)N(NC(=O)C(O)(c2ccccc2)c2ccccc2)C1=O (stereo not given) | 61%
36 | O=c1c2cc(F)ccc2sc2c(NCCN3CCCCC3)nc3ccccc3c12 | 65.6%
37 | CNC(=O)NCC1OC(n2cnc3c(NC(=O)Nc4ccccc4)ncnc32)C(O[Si](C)(C)C(C)(C)C)C1CC(=O)N(C)OC (stereo not given) | 48.2%
38 | COC(=O)[C@]12CC[C@@H](C)[C@H](C)[C@@H]1C1=CC[C@@H]3[C@@]4(C)C(C=O)=C[C@@](C)(COC(C)=O)[C@@H]4[C@H](O)C[C@@]3(C)[C@]1(C)CC2 | -12.8% (active)
39 | COc1cc(/C=N/n2c(CN3CCOCC3)nc3ccccc3c2=O)cc(OC)c1OC | 98.9%
40 | O=C(Nc1ccccc1)Nc1cccc(Oc2nnc(Cl)c3ccccc23)c1 | 32.7%
